In all, about 68,000 compounds went through this assay and about 2,700 (4%) showed an effect of 50% or more. The entries come from a sample that favours strong results as a whole.

This experiment concerns Plasmodium berghei. The experiment is described as follows: Screen against P. berghei liver stage (PbLuc), transformed with Luciferase, at 2uM. Format: functional, HepG2. The following applies: tested at 2 uM.
`CC(=O)N(C)c1nc(CN2CCN(c3nccs3)CC2)cs1`: the INHIBITION is listed as -20.95%.

For the molecule `Cc1nn(CCC#N)c(C)c1CCC(=O)N(C)Cc1ccsc1`, the INHIBITION is recorded as 35.84%.

`CNC(=O)c1nc(COc2c(C)occc2=O)no1`: the INHIBITION is recorded as 20.19%.

Regarding `COc1ccccc1Oc1ncccc1CNC(=O)[C@@H](N)[C@@H](C)O`, the INHIBITION is -4.93%.

Turning to `Cc1ccn2ncc(C(=O)N3CCCC(n4cccn4)C3)c2n1` (configuration not stated), the INHIBITION is 5.52%.

Regarding `O=C(C1CCCCC1)N1C[C@@H]2CCNC[C@@H]21`, the INHIBITION is 63.89%.

With `Cc1ncoc1C(=O)N1CCOC(CC2CCCCC2)C1` (configuration not stated), the INHIBITION was -78.64%.

Turning to `CCc1noc(C)c1C(=O)N1CCCCC1Cn1cc(C)cn1` (configuration not stated), the INHIBITION is on record as -11.2%.

For `N#CC1(NC(=O)CNCCn2cccn2)CCCCC1`, the INHIBITION is on record as -45.11%.

For `COCC(=O)N1CCCC(c2csc(NC(C)=O)n2)C1` (configuration not stated), the INHIBITION is listed as 15.73%.

`Fc1cccc(N2CCCC3(C2)CN(c2ncccn2)CCO3)c1` (configuration not stated): the INHIBITION amounted to 39.9%.

For the molecule `Cc1nc(NC(=O)CN2CCc3c(nc(C(C)C)n3C)C2)sc1C`, the INHIBITION is -1.14%.

`CC(=O)c1c(C)nn(S(=O)(=O)c2ccc(C)cc2)c1C`: the INHIBITION stood at 39.45%.

For the molecule `CNC(=O)CN1CC[C@H]2CN(C(=O)c3cccc(C)c3)C[C@H]2C1`, the INHIBITION was 30.63%.

In the case of `Cc1cccc(CN2CCC(C3Nc4ccccc4S(=O)(=O)N3)CC2)n1` (configuration not stated), the INHIBITION was 7.38%.

`Cc1ncc(CNC(=O)CCc2cccs2)c(C2CCCN2C)n1` (configuration not stated): the INHIBITION is -14.56%.

For `CCCC1(CO)CCCN(C(=O)CNC(N)=O)C1` (configuration not stated), the INHIBITION came to 3.49%.

For the molecule `Cc1cc2nc(CO[C@H]3CN(C4CCN(C)CC4)C[C@H]3F)[nH]c2cc1C`, the INHIBITION was found to be 50.7%.

On to `CCN1CC[C@@]2(C(=O)N3CCOCC3)CCN(S(=O)(=O)CC)CC[C@@H]12`, for which the INHIBITION is given as 46.32%.

On to `Cc1cc(C(=O)N2CC[C@@H]3CN(C)S(=O)(=O)[C@@H]3CC2)no1`, for which the INHIBITION was determined as -27.81%.

For `CCC(C)N(Cc1ccsc1)C(=O)c1ccc(CO)cc1` (configuration not stated), the INHIBITION amounted to 52.98%.

Take `CCC(O)CN1CCN(C(=O)C2(c3ccc(C)c(OC)c3)CC2)CC1` (configuration not stated): the INHIBITION was -10.44%.

For the molecule `Cc1csc(N2CCN(C(=O)c3c(C)oc(C)c3C)CC2)n1`, the INHIBITION worked out at 58.52%.

Take `O=C(NCCSc1ccccc1F)NCc1cccnc1`: the INHIBITION came to 68.04%.

With `CCOCCN1CCN(Cc2nnc(C3CC3)o2)CC1`, the INHIBITION is listed as 51.7%.

`Cc1cccc(NC(=O)N2CCC3(CC(=O)N(c4ccsc4)C3)C2)c1` (configuration not stated): the INHIBITION was found to be 1.29%.

`CC(C)CCc1nc(CNCC2CCCN2c2cccnn2)cs1` (configuration not stated): the INHIBITION is listed as 15.47%.

Consider `Cc1cccc(-c2noc(CN3CC(n4cccn4)C3)n2)c1`, for which the INHIBITION is reported as -15.28%.

With `COc1ccc(CN2CCC(CO)(Cc3ccc(Cl)cc3)CC2)c(O)c1`, the INHIBITION amounted to 36.34%.

Regarding `FC(F)(F)c1cccc(N2CCC(NCc3cccnc3)CC2)c1`, the INHIBITION is on record as 47.23%.

As to `O=C([C@@H]1C[C@@H]2CCN(C3CCOCC3)C[C@@H]2O1)N1CCCC1`, the INHIBITION is given as 65.26%.

Turning to `Cc1noc([C@H]2CC[C@@H]3[C@@H](CCN3S(=O)(=O)C3CC3)O2)n1`, the INHIBITION amounted to 1.83%.

For the molecule `CCN1CCN(C)C(=O)C12CCN(Cc1ccsc1)CC2`, the INHIBITION was 39.18%.

As for `CCc1nc(C)c(C(=O)N(C)Cc2cnc3ccccn23)o1`, the INHIBITION turned out to be 52.81%.

Consider `CCC[C@@H](NC(N)=O)C(=O)N1Cc2ccccc2-c2ccccc2C1`, for which the INHIBITION is -9.87%.

Consider `Cc1cnc(N)c(C(=O)C2CCN(C(=O)c3cnc(C)nc3C)CC2)c1`, for which the INHIBITION was found to be 69.08%.

With `Cc1noc(C2CCCN(C(=O)c3ccc(Br)o3)C2)n1` (configuration not stated), the INHIBITION is on record as 3.9%.

As for `CC(C)c1cccc(-n2cc(O)c(C(N)=O)n2)c1`, the INHIBITION is 11.9%.

As for `COc1cccc(CN(Cc2ccco2)Cc2cnc(C)n2C)c1`, the INHIBITION is on record as -4.04%.

With `COC(=O)c1cccn1C1CCN(C(=O)c2cn[nH]c2C)CC1`, the INHIBITION was found to be 0.26%.

Turning to `CCC1(c2ccc(NS(=O)(=O)c3cccs3)cc2)CCC(=O)NC1=O` (configuration not stated), the INHIBITION was -13.33%.

As to `O=C(c1cnccn1)N1CCOC2(CCN(Cc3ccsc3)CC2)C1`, the INHIBITION turned out to be -3.36%.

As to `CC(=O)N1CCC(c2cccc(-c3cccc(C(=O)O)c3)n2)CC1`, the INHIBITION turned out to be 23.7%.

On to `COc1ccc(Cl)cc1CS(=O)(=O)CC(=O)N(C)Cc1ccccc1F`, for which the INHIBITION was found to be 51.94%.

`Cc1cccc(Cn2cc(C)c(N)n2)c1`: the INHIBITION came out at 62.99%.

For `O=C(Cc1ccccc1)N1CCOC(c2nc(-c3ncccn3)no2)C1` (configuration not stated), the INHIBITION amounted to 0.18%.

For the molecule `CN1CCC2(CC1)CN(C)C(=O)C[C@@H]2C(F)(F)F`, the INHIBITION was determined as 6.22%.

On to `CC(=O)N1CCCN(C(=O)c2cnn(-c3ccccc3Cl)c2)CC1`, for which the INHIBITION turned out to be 82.5%.

Take `Cn1nnnc1SC1CCCN(c2cccc(F)c2)C1=O` (configuration not stated): the INHIBITION came out at 14.65%.

`CC(=O)N[C@@H](C)C(=O)NCc1cccnc1Oc1ccccc1F`: the INHIBITION is -66.28%.

For the molecule `COc1ccccc1CC1CCCN(C(=O)c2cn[nH]c2C)C1` (configuration not stated), the INHIBITION was determined as -62.85%.

For the molecule `c1cnc2[nH]c(C3CCNCC3)c(CN3CCOCC3)c2c1`, the INHIBITION is listed as 26.98%.

On to `COc1ccc(CCN2C(=O)O[C@@H]3CN(C4CCOCC4)C[C@@H]32)cc1`, for which the INHIBITION worked out at 1.42%.

Take `NC1(C(=O)N2CCC(c3cc(-c4ccccc4Cl)n[nH]3)CC2)CCC1`: the INHIBITION was determined as 54.07%.

For `Cc1cc(=O)[nH]cc1C(=O)N1Cc2ccccc2N(C)CC1C` (configuration not stated), the INHIBITION is listed as 47.59%.

`O=C([C@H]1COC[C@H]2CN(C3CCCC3)C[C@H]21)N1CCCO1`: the INHIBITION is 0.13%.

Take `Cc1ccc2[nH]c(C(=O)NCCCn3ccnn3)c(C)c2c1`: the INHIBITION was 22.39%.

Consider `CS(=O)(=O)CCN(Cc1cccc(O)c1)C1CCC(O)CC1` (configuration not stated), for which the INHIBITION is listed as 50.4%.

For `Cc1csc2c(=O)n3c(nc12)CCN(C(=O)c1ccccn1)CC3`, the INHIBITION was found to be -25.54%.

Regarding `COc1nccc(N2CC[C@H](CO)[C@@H](O)C2)c1C#N`, the INHIBITION came out at 5.38%.

With `Cc1ccc2oc([C@H]3CCN(Cc4ccccc4)C3)nc2c1`, the INHIBITION is recorded as 45.22%.

Regarding `CC(C)=CCC1(C(=O)O)CCCN(CCC(=O)NC2CC2)C1` (configuration not stated), the INHIBITION is 9.43%.

Take `CCc1nnc(Nc2cccc(C3CCN(CC4CC4)CC3)n2)s1`: the INHIBITION is 20.71%.

With `Cc1ccc(S(=O)(=O)NCC(C)C#N)cc1Br` (configuration not stated), the INHIBITION worked out at 4.88%.

Turning to `Cc1nc(C2CCCN(C(=O)c3cccc4c3OCO4)C2)no1` (configuration not stated), the INHIBITION worked out at 27.31%.

Regarding `CCS(=O)(=O)N1Cc2c(Cn3ccnc3)nn(C(C)C)c2C1`, the INHIBITION was 3.72%.

With `O=C(NCc1ccco1)[C@H]1C[C@@H]2CCN(c3cccc(F)c3)C[C@H]2O1`, the INHIBITION is 45.28%.

Source of the values: ChEMBL document CHEMBL4513216, “Probing the Open Global Health Chemical Diversity Library for Multistage-Active Starting Points for Next-Generation Antimalarials” (ACS Infect Dis, 2020).
